Rows were chosen to be rich in hits. Some 7.8% of all compounds tested hit in one or more screens of this group.
MITF inhib – inhibitors of MITF. TRPM1 promoter luciferase, luminescence, 24 h. inhibition, % (concentration not given with the values). 37,000 tested, 0.28% active; in the data active = inhibition above about 85%; inconclusive = no clear call, values can overlap the other calls; inactive = below about 68%;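 note: human melanocyte line stably carrying TRPM1 promoter luciferase reporter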
NOMO-1 viab – STK33 inhibitor candidate reducing NOMO-1 cell viability; 37,000 tested, 7.5% active; NOMO-1 AML viability, CellTiter-Glo luminescence, 72 h; AID 2330; inhibition, % (concentration not given with the values); in the data active = inhibition above about 80%; inconclusive = no clear call, values can overlap the other calls
PD-1 reverse act – activators reversing PD-1 mediated T-cell inhibition | primary human CD4 T cells, PD-L1 beads, CellTiter-Glo 96 h | activation, % (test concentration not listed) | 29,000 tested, under 10 active; call rule not given here;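 note: 0% = median vehicle wells and 100% = positive control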
Hedgehog inh – blocks Sonic Hedgehog signaling | Shh-LIGHT2 Gli-luciferase reporter, 30 h | inhibition, % (concentration not given with the values) | 22,000 tested, 2.1% active | AID 2313;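 active = mean inhibition across valid replicates above about 65%, limit read from the data; inconclusive = mean under the limit, yet half or more replicates past it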;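 note: pathway switched on by Shh-conditioned medium diluted 1 in 25 in low serum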
* hit, by the source's call; ? = inconclusive; nt = not tested or not shown.

SMILES	MITF inhib	NOMO-1 viab	PD-1 reverse act	Hedgehog inh
COc1ccc(NC(=O)Nc2cccc3c2O[C@H](CN(C)Cc2ccc(C(F)(F)F)cc2)[C@H](C)CN([C@@H](C)CO)C3=O)cc1	-17	47	0	-20
C[C@@H]1CN([C@@H](C)CO)C(=O)c2cccc(NC(=O)Nc3ccccc3)c2O[C@H]1CN(C)Cc1ccc(C(=O)Nc2ccccc2N)cc1	7	125*	-1	nt
Cc1cc(C)c(NC(=O)CCNC2CCCCC2)c(C)c1	-3	32	-1	3
NC(=O)CN1C(=O)C(O)(CC(=O)c2cccnc2)c2ccccc21 (configuration not stated)	10	-7	8	nt
Cc1c(-c2ccccc2)[n+](=O)c(-c2ccc(Br)cc2)c(C)n1[O-]	9	-6	0	67*
C[C@@H]1CN([C@@H](C)CO)C(=O)Cc2cc(NC(=O)Cc3ccccc3)ccc2O[C@@H]1CN(C)Cc1ccc(Cl)c(Cl)c1	37	108*	-5	nt
COc1ccc(C(=O)NCC(=O)Nc2ccc(C)c(Cl)c2)cc1OC	-18	13	0	nt
C[C@@H]1CN([C@@H](C)CO)C(=O)c2cc(NC(=O)Nc3ccc(C(F)(F)F)cc3)ccc2O[C@@H]1CN(C)Cc1ccccc1	30	119*	-2	33
O=C(Cn1cnc2ccccc2c1=O)Nc1ccc2c(c1)Cc1ccccc1-2	10	31	0	nt
C[C@H](CO)N1C[C@H](C)[C@H](CN(C)S(=O)(=O)c2ccc(F)cc2)Oc2c(NC(=O)C3CC3)cccc2C1=O	7	-3	1	103*
COc1ccc(-n2c(-c3ccc(Cl)cc3)n[nH]c2=S)cc1	-17	1	0	5
C[C@@H]1CN([C@@H](C)CO)C(=O)Cc2cc(NS(=O)(=O)c3ccc(Cl)cc3)ccc2O[C@@H]1CN(C)CC1CC1	4	8	nt	nt
COc1cc(NC(=O)C(Sc2nc(C)cc(C)c2C#N)c2ccccc2)c(OC)cc1Cl (configuration not stated)	-4	6	3	32
CCOC(=O)c1cnc2cc(C(F)(F)F)ccc2c1N(C)Cc1ccccc1	22	38	-3	?
Cc1ccc(Nc2nc(N)nc(COc3cccc4cccnc34)n2)cc1	-33	111*	-2	nt
O=c1onc(-c2ccccc2)n1-c1cccc(C(F)(F)F)c1	4	8	0	-2
C[C@H](CO)N1C[C@H](C)[C@@H](CN(C)CC2CCCCC2)Oc2ccc(NC(=O)Nc3ccc(C(F)(F)F)cc3)cc2C1=O	2	127*	-1	52
C[C@@H]1CN([C@H](C)CO)C(=O)c2cc(NC(=O)Nc3cccc4ccccc34)ccc2O[C@@H]1CN(C)Cc1ccc(Oc2ccccc2)cc1	15	89*	nt	17
O=c1c(C(F)(F)F)cccn1Cc1ccccc1	5	5	-1	-5
C[C@H](CO)N1C[C@H](C)[C@H](CN(C)Cc2ccc(C(F)(F)F)cc2)Oc2ccc(NS(C)(=O)=O)cc2CC1=O	-7	19	-2	-11
Cc1csc(Nc2ccc(F)c(Cl)c2)[n+]1C(C)C	0	31	2	-7
O=C(COc1ccc2c(-c3ccccc3)cc(=O)oc2c1)Nc1cc(C(F)(F)F)ccc1Cl	13	?	nt	nt
C[C@H]1CN([C@@H](C)CO)C(=O)c2cccc(NC(=O)NC3CCCCC3)c2O[C@H]1CN(C)S(=O)(=O)c1ccc(F)cc1	24	34	1	103*
c1ccc(N=c2scc(-c3cccs3)n2-c2ccccc2)cc1	-12	33	-2	nt
C[C@H]1CN([C@@H](C)CO)C(=O)Cc2cc(NC(=O)CCC(F)(F)F)ccc2O[C@H]1CN(C)Cc1ccc(-c2ccccc2)cc1	-2	31	nt	16
Cc1ccc(Cc2nn3c(C(=O)c4cccs4)nn(-c4ccc(Cl)cc4)c3nc2=O)cc1	23	37	1	67*

High-throughput results (PubChem BioAssay)
